According to PubChem BioAssay AID1851 (National Center for Advancing Translational Sciences (NCATS), 2009):
“And” between values parts separate entries of the source, which are not always exact repeats. Equal values may be shown once. Out of some 16,000 compounds screened, about 4,000 (25%) were called active. Not shown: some 26% with an inconclusive outcome. The call rests on the fitted dose curve; in most records, active means well fitted curve in the direction sought with a large enough effect; inconclusive means small, poorly fitted or top-dose-only effect, or effect the other way; inactive means no such curve, though single readings can be large or run the other way. A selection follows. The source holds several records for some structures; these can differ, active in one and inactive in another.

What follows are compounds tested against Cytochrome P450 2C9 (Homo sapiens) (UniProt P11712) (assay: Cytochrome panel assay with activity outcomes). Conditions: recombinant CYP, pro-luciferin dealkylation, luminescence, p450-cyp2c9; series mostly up to 57.1 µM.
On the % scale 0 is the no-effect control and ±100 the full control effect.

Chain of Cytochrome P450 2C9 (Homo sapiens) (P11712 whole entry, looked up): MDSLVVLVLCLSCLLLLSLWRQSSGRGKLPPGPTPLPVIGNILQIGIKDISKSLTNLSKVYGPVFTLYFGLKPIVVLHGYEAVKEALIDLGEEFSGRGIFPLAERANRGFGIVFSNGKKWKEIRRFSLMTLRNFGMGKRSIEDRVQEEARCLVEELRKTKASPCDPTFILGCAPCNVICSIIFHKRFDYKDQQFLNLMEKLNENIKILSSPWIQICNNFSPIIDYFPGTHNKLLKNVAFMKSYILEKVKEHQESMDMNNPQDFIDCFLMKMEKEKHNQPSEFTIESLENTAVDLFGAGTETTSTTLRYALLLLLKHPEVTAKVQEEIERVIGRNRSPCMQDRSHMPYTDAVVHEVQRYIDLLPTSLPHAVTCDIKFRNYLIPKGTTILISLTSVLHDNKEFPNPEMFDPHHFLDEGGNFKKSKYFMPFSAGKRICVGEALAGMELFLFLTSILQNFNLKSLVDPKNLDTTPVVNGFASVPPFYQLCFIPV

AC50, active:
COc1cc(C=O)ccc1OCCOCCOc1ccccc1Cl 12.6 µM
CCOc1c(Cl)cc(C(=O)Nc2ccccc2-c2ccccc2)cc1Cl 2.82 µM
C(=N\n1cnnc1)/c1cccn1-c1ccccc1 5.01 µM
O=C1CCCc2ccccc2N1Cc1ccccc1Cl 10 µM
C=CCNS(=O)(=O)c1cccc2cc(C(=O)O)c(O)cc12 2.82 µM
C[C@@H](C(=O)Nc1ccc2ccccc2c1)[C@H]1C[C@]1(C)[C@H](NC(=O)OCc1ccccc1)c1ccccc1 1.58 µM
CN1C2C=C(N(CCc3c[nH]c4ccccc34)C(=O)c3ccc(Cl)cc3)CC1CC2 (stereo unspecified) 1.78 µM
CCOC(=O)c1ccccc1OCc1cc(/C=N/n2cnnc2)ccc1OC 2.24 µM
Cc1cccc2c1OCC/C2=N\NC(=O)COc1ccccc1 15.8 µM
CCN(CC)C(=O)C1CCCN(c2ccc([N+](=O)[O-])cc2/C=N/NC(=O)c2ccc([N+](=O)[O-])cc2)C1 (stereo unspecified) 12.6 µM
C=CCSc1nc2ccccc2n1C(=O)/C=C/c1cc(OC)c(OC)c(OC)c1 7.94 µM
CC(C)c1ccccc1-n1c(SCC(=O)N2CCN(c3ccccc3)CC2)nnc1-c1cccnc1 11.2 µM
N=C(N)SCc1nc2ccccc2c(=O)n1-c1ccccc1Cl 3.16 µM
N#C/C(=C\c1ccc(Oc2ccc(C(F)(F)F)cc2[N+](=O)[O-])cc1)c1nc2ccccc2[nH]1 3.98 µM
CCC[C@@H]1C[C@@]1(CCC)C(NC(=O)c1ccco1)c1ccc(Cl)cc1 (stereo partly specified) 15.8 µM
COC(=O)C1CCC(C)(C(=O)Nc2ccccc2)C1(C)C (stereo unspecified) 7.94 µM
CC(=O)c1ccc(N2CCC(c3cc(-c4ccc(Cl)cc4Cl)n[nH]3)CC2)c([N+](=O)[O-])c1 3.98 µM
Cc1ccc(/C=C/C(=O)N2CC(C)CC(C)C2)o1 (stereo unspecified) 15.8 µM
O=c1c2ccccc2c(-c2ccccc2)nn1Cc1ccc(Cl)cc1 8.91 µM
COc1ccc(-c2cc(C(F)(F)F)n3nc(C(=O)NCc4ccco4)c(Cl)c3n2)cc1 0.398 µM
O=c1ccc(NS(=O)(=O)c2ccc(Cl)cc2)cn1Cc1ccc(Cl)c(Cl)c1 1.78 µM
Cc1cccc(C)c1-n1c(SCC(=O)NCc2ccco2)nc2ccccc2c1=O 14.1 µM
Cc1ccccc1-c1cc(C(=O)n2cccn2)c2cc(Cl)ccc2n1 5.01 µM
O=C(COc1ccccc1C(=O)N/N=C\c1ccc(O)c(O)c1)N/N=C/c1ccc(O)c(O)c1 12.6 µM
CCCC(=O)NCCc1c2n(c3ccc(OC)cc13)Cc1ccccc1-2 1.26 µM
O=C(Nc1cccnc1Cl)C1c2ccccc2Oc2ccccc21 1.12 µM
Cc1ccc([N+](=O)[O-])cc1NC(=S)NC(=O)C(C)(C)C 0.708 µM
CNC(=O)[C@H](C)[C@H]1C[C@]1(C)[C@H](NC(=O)OCc1ccccc1)c1ccccc1 10 µM
O=C(Cn1cnc2ccccc2c1=O)NCCC(=O)Nc1ccc2c(c1)OCCO2 6.31 µM
Fc1ccc(Cn2c(SCc3ccc(F)c(C(F)(F)F)c3)nnc2C(F)(F)F)cc1 7.08 µM
CCCSc1nc(NCc2ccco2)c2c3c(sc2n1)COC(C)(C)C3 6.31 µM

AC50, inactive:
CC1(C)S[C@@H]2[C@H](NC(=O)[C@@H](NC(=O)N3CCNC3=O)c3ccccc3)C(=O)N2[C@H]1C(=O)O
CN1CCN(c2ncc3nc(-c4cccs4)c(=O)n(C[C@H]4CCCO4)c3n2)CC1
C(/C=C/c1ccco1)=N/N1CCN(c2ccccc2)CC1
Cc1cc(=O)oc(C)c1C(=O)N1CCCCC1
CC(C)(C)CNC(CO)C12CC3CC(CC(C3)C1)C2 (stereo unspecified)
O=C(NC1CCCCCC1)c1cccs1
CN(C)CCCO[C@H]1[C@@H]2OC(C)(C)O[C@@H]2O[C@@H]1[C@H](O)CO
CC(=O)Nc1nnc(SCc2ccc(F)cc2)s1
NCCNC(=O)c1ccc(Cl)cc1
COc1cc(OC)nc(NC(C)=O)n1
Cc1ccc(COc2coc(CO)cc2=O)cc1
CCN(CC)CCOC(=O)C1(C2CCCCC2)CCCCC1
Cc1noc(C)c1C(=O)N1CCC2(CC1)CCN(C(c1ccccc1)c1ccccc1)CC2
COc1cc(/C=C(/NC(=O)c2ccccc2Cl)C(=O)O)cc(OC)c1OC
COc1cc(/C=C2/C(=N)N3OC(C)=CC3=NC2=O)ccc1OCCOc1ccc(C)cc1
CCC(Sc1ncccc1C(=O)O)C(=O)N1CCOCC1 (stereo unspecified)
Nc1ccc(S(=O)(=O)NC(=O)c2ccccc2)cc1
CS(=O)(=O)c1ccc([C@H](O)[C@H](CO)NC(=O)C(Cl)Cl)cc1
Cc1ncc(CO)c(CO)c1O
CC(C)COC[C@H](CN(Cc1ccccc1)c1ccccc1)N1CCCC1
COc1ccc(NC(=O)c2cc(S(=O)(=O)N3CCS(=O)(=O)CC3)ccc2Cl)cc1
COc1ccc(C2/C(=C(/O)c3ccc(Cl)cc3)C(=O)C(=O)N2CCN2CCOCC2)c(OC)c1 (stereo unspecified)
COc1ccc(/C(O)=C2/C(=O)C(=O)N(CCCC(=O)O)C2c2ccc(OC)cc2)cc1 (stereo unspecified)
O=C(Nn1cnc2ccccc2c1=O)c1ccc(F)cc1Cl
Cc1c(O)c(=O)n(-c2ccccc2)n1C
CCNc1ncc2nc(C)c(=O)n(C)c2n1
N[C@H](C(=O)O)c1cccc(O)c1
COc1ccc2c(c1)CCC1C2CC[C@]2(C)[C@H](NCCCCCCN3C(=O)C=CC3=O)CC[C@@H]12 (stereo partly specified)
N=C(N)SCCN
O=C(Oc1ccccc1)N1CCC2(CC1)CCN(c1cccc(-c3ccccc3)c1)CC2
O=C(Cn1ccnc1[N+](=O)[O-])NCCO
C/C(=C(/CCO)SSC[C@@H]1CCCO1)N(C=O)Cc1cnc(C)nc1N
CCCC[S@@](=N)(=O)CC[C@@H](N)C(=O)O
CNNCc1ccc(C(=O)NC(C)C)cc1
Cc1ccc(NC(=S)/C(=C(\[O-])c2ccc(C)c([N+](=O)[O-])c2)[n+]2ccccc2)cc1C
O=C(NC1CCCCC1)C(c1ccccc1)N1CCOCC1 (stereo unspecified)

AC50, inactive and 3.16 µM (active):
CN(C)CCC[C@@]1(c2ccc(F)cc2)OCc2cc(C#N)ccc21

activity, negative = inhibition, inactive:
CN(C)c1ccc(-c2ccc3ncnc(N(C)C)c3c2)cc1 -17.4% [at 2.29 µM]
CC12CC[C@@H]3c4ccc(OP(=O)(O)O)cc4CCC3C1CCC2=O (stereo partly specified) 15.4% [at 11.4 µM]
CN1CCN(Cc2nc3cccc4c3c([n+]2[O-])-c2ccccc2-4)CC1 -11.8% [at 11.4 µM]
CC(C)=CCC/C(C)=C/CO/N=C1/[C@H]2O[C@@H]2[C@@H](O)[C@H]2[C@H]1CCn1c(=O)n(-c3ccccc3)c(=O)n12 6.87% [at 11.4 µM]
Cc1noc(C)c1-c1nc(N2CCOCC2)c2ccccc2n1 4.41% [at 2.29 µM]
COC(=O)C/C=C\[C@@H](C)[C@@H](/C=N\OC[C@@H](O)COCc1ccco1)OC -26.7% [at 11.4 µM]
C(/C=C\c1ccccc1)=Nc1ccc2c(c1)Cc1ccccc1-2 -24.1% [at 11.4 µM]
C=CC1=C(C(=O)O)N2C(=O)[C@@H](NC(=O)/C(=N\OCC(=O)O)c3csc(N)n3)[C@@H]2SC1 6.6% [at 25.6 µM]
CN(C)C(=O)c1ccc(-c2cncnc2NCCN2CCOCC2)cc1 0.0156% [at 2.29 µM]
CCN(CC)C[C@@H](O)c1ccc2ccc3ccccc3c2c1 -3.91% [at 11.4 µM]
N#Cc1cccc(-c2cncnc2NCc2ccccc2)c1 -4.42% [at 2.29 µM]
CC(C)(CC(=O)Nc1ccccc1)C(=O)O 4.33% [at 11.4 µM]
O=C1[C@H]2[C@H]3[C@H](O)[C@H](O)C/C(=N/OC[C@@H](O)COCc4ccco4)[C@H]3CC[C@@H]2C(=O)N1Cc1ccc2c(c1)OCO2 12.6% [at 11.4 µM]
CCCC(C(=O)OCCN(CC)CC)(c1ccccc1)c1ccccc1 -47.9% [at 25.6 µM]
O=S(=O)(O)c1ccc(N=Nc2ccc3c(S(=O)(=O)O)cccc3c2O)c2ccccc12 -12.3% [at 11.4 µM]
Cc1ccccc1-c1nc(NCc2cccnc2)c2ccccc2n1 9.82% [at 2.29 µM]
O=P(O)(CCP(=O)(O)c1ccccc1)c1ccccc1 2.87% [at 11.4 µM]
Cc1cc(O)c(C(C)C)cc1CN1CCCCC1 -3.21% [at 11.4 µM]
C[C@@H]1C[C@H]2[C@H]3C[C@@H](F)C4=CC(=O)C=C[C@]4(C)[C@@]3(Cl)[C@@H](O)C[C@@]2(C)[C@@H]1C(=O)COC(=O)C(C)(C)C 6.05% [at 25.6 µM]
Cc1cnc(CNc2nc(-c3ccccc3C)nc3ccccc23)cn1 18.8% [at 2.29 µM]
COc1cccc([C@H](O)Cn2cc(-c3ccc(CON=C(C)C)cc3)nn2)c1 -13.3% [at 11.4 µM]
CN(C)c1ccc(-c2cc(NCc3ccccc3)ncn2)cc1 -5.31% [at 2.29 µM]
O=C(CSC1=NCCN1)Nc1ccccc1 2.48% [at 11.4 µM]
